Compound activity as filed in PubChem BioAssay.
Most compounds without a hit are left out; they make up all but 1.6% or so of the library.
KCNQ2 inh: inhibitors of rat KCNQ2 potassium channel; CHO-K1 KCNQ2, FluxOR thallium flux, 20 min; active compounds read low; O88943; AID 2156; hit rate 1.1% among 310,000; B-score at 10 µM;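 active = fluorescence ratio B-score at most minus 3 library SDs, with starting brightness B-score within 2 library SDs, cut at about -5.5 in these data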
Target sequence (O88943 whole entry, looked up): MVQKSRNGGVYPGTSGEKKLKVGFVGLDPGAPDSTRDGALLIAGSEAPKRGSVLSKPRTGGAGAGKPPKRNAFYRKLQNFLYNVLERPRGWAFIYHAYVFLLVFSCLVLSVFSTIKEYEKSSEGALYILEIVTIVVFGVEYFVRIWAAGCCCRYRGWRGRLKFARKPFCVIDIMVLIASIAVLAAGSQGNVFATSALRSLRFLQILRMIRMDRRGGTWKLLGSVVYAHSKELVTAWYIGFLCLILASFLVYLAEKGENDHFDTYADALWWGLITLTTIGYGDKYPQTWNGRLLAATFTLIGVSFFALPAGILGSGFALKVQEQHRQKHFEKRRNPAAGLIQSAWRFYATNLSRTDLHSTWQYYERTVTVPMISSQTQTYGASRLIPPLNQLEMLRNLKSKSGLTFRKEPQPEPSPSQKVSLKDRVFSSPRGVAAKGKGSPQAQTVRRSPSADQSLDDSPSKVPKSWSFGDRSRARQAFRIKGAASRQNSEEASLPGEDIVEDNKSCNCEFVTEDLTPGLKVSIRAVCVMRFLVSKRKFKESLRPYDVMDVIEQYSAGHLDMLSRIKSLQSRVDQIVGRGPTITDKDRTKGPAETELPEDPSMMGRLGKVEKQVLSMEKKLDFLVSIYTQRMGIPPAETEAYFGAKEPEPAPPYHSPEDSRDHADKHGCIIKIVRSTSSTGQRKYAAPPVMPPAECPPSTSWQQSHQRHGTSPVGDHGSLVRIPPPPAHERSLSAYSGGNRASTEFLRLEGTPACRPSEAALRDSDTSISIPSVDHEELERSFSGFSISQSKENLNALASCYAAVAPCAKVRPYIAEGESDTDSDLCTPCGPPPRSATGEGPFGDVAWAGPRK
KCNQ2 pot: KCNQ2 (rat) channel potentiation; O88943; CHO-K1 KCNQ2, FluxOR thallium flux fluorescence; active compounds read high; B-score at 10 µM; hit rate 0.54% among 310,000; AID 2239;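 active = fluorescence ratio B-score at least 3 SD of library B-scores, with initial fluorescence B-score within 3 of them, cut at about 5.3 in these data; same plate scores as AID 2156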;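 also: B-score of peak minus minimum over baseline fluorescence ratio after K+ and Tl+ stimulus; positive B-score means potentiation of KCNQ2 with more thallium influx and brighter signal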
Kir21 confirm: confirmation of mouse Kir2.1 potassium channel inhibitors. shares compounds with KCNQ2 pot. Kir2.1-expressing cells, FluxOR thallium flux fluorescence; active compounds read low. Tl flux remaining, % of negative control (active compounds read low), % at 10 µM. hit rate 41% among 2,300;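 active = Primary-screen hit whose thallium flux fell at least 3 control SD below untreated wells in both duplicates, with normal baseline fluorescence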;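 also: 0% = blank wells without stimulus and 100% = stimulated no-compound controls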
HEK293 ctr: alters thallium flux in parental HEK293 cells, Kir2.1 counter-screen. shares compounds with KCNQ2 pot. FluxOR thallium flux fluorescence; 0% = unstimulated blank wells. FluxOR signal as % of negative control (100 = no effect), % at 10 µM. hit rate 19% among 2,300;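 active = dye signal at least 3 control SD above or below untreated wells in both duplicates, raw fluorescence within 3, either direction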;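 also: percent is based on the flux ratio of peak minus minimum fluorescence over baseline F0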
CHO-K1 ctr: alters thallium flux in parental CHO-K1 cells, KCNQ2 counter-screen; activity increase over 3SD of controls, % at 10 µM; shares compounds with KCNQ2 pot; hit rate 43% among 1,200; FluxOR thallium flux fluorescence; zero = vehicle mean+3SD, 100% = vehicle-minus-blank window; AID 2282;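 active = signal rise of at least 3 SD above the untreated control mean, in both duplicate wells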;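 also: counter screen of KCNQ2 potentiator hits so any rise reflects channel-independent effects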
KCNQ1 sel pot: human KCNQ1 counter-target activity of KCNQ2 potentiators. hit rate 28% among 1,200. shares compounds with KCNQ2 pot. AID 2283. CHO KCNQ1 stable, FluxOR thallium flux fluorescence; beyond 3SD, as % of vehicle-control signal. activation over 3SD threshold, % at 10 µM;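 active = fluorescence ratio rise of at least 3 SD of vehicle wells above their mean, in both replicate wells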;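 also: 0% = vehicle mean plus 3 SD and 100% = vehicle minus unstimulated blank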
KCNQ2 pot confirm: confirmation of rat KCNQ2 potassium channel potentiators; shares compounds with KCNQ2 pot; CHO-KCNQ2 cells, FluxOR thallium flux fluorescence; potentiation, less the hit threshold, % at 10 µM; hit rate 68% among 1,200; AID 2287;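 active = fluorescence ratio rising 3 SD or more over the vehicle control mean in both replicates, plus primary screen hit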;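 also: peak minus minimum thallium fluorescence divided by baseline after K/Tl stimulus; 0% = vehicle mean plus 3 SD and 100% = vehicle minus unstimulated blank difference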
Kir2-1 sel: tests whether KCNQ2 potentiators also affect mouse Kir2.1; shares compounds with KCNQ2 pot; HEK293 Kir2.1, FluxOR thallium flux fluorescence; activity over 3SD threshold, % at 10 µM; hit rate 2% among 1,200; AID 2345;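 active = fluorescence ratio rise of at least 3 SD above the vehicle-control mean, seen in both replicates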;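 also: 0% = vehicle mean plus 3 SD and 100% = vehicle minus no-stimulus blank window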
KCNQ2 W236L pot: rat KCNQ2 W236L mutant potentiation by KCNQ2 potentiators. shares compounds with KCNQ2 pot. CHO KCNQ2-W236L, automated patch clamp current. current increase over 3SD of negative controls (%), active compounds read high, % at 25 µM. hit rate 10% among 940;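 active = current increase at least 3 SD of the untreated controls above them in both duplicate recordings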
Numbers without * were called inactive; i = inactive; nt = no result given.

SMILES	KCNQ2 inh	KCNQ2 pot	Kir21 confirm	HEK293 ctr	others
Cc1cc(-c2nc3ncccc3o2)ccc1N	i	0.94	nt	nt
CCCN1C(=O)/C(=C/c2ccc(C)s2)NC1=S	i	14.7*	i	216.5%*	CHO-K1 ctr=-5.9;KCNQ1 sel pot=-12.5;KCNQ2 pot confirm=66.1*;Kir2-1 sel=-31.9;KCNQ2 W236L pot=i
CCOC(=O)N1CCN(CCC(=O)c2ccc(OC)cc2)CC1	i	nt	nt	nt
O=C(c1ccncc1)N1N=C(C2CC2)CC1(O)C(F)(F)F (configuration not stated)	i	6.54*	i	i	CHO-K1 ctr=56.2*;KCNQ1 sel pot=-8.9;KCNQ2 pot confirm=-20.8;Kir2-1 sel=-42.8
CCC(=O)N1CCN(c2cc(N3CCN(C)CC3)c(F)cc2[N+](=O)[O-])CC1	i	0.22	nt	nt
COCCC(=O)N1CCC(Oc2ccc(C(=O)N3C[C@@H](C)O[C@@H](C)C3)cc2)CC1	i	nt	nt	nt
CCOc1ccc(OCC(=O)N2CCC3(CC2)CC(=O)c2ccccc2O3)cc1	i	nt	nt	nt
COC(=O)c1ccc(Oc2nc(NC(C)C)nc(N(C)C)n2)cc1	i	10.6*	i	i	CHO-K1 ctr=-16.5;KCNQ1 sel pot=-12.5;KCNQ2 pot confirm=-25.7;Kir2-1 sel=-32.0
CCc1ccc(C(C)NC(=S)NC2CCCCC2)cc1 (configuration not stated)	i	19.9*	i	i	CHO-K1 ctr=14.7*;KCNQ1 sel pot=7.8*;KCNQ2 pot confirm=72.5*;Kir2-1 sel=-50.0;KCNQ2 W236L pot=i
NC(=O)c1c(NC(=O)CN2C(=O)CCC2=O)sc2c1CCCCC2	i	0.23	nt	nt
Cc1cc(C)c(Cn2c3ccccc3c3cnn(CC(=O)NCCN4CCOCC4)c(=O)c32)c(C)c1	i	1.57	nt	nt
O=C(COC(=O)C1(c2ccc(F)cc2)CCCC1)NCc1ccc2c(c1)OCO2	i	nt	nt	nt
CCCc1nc2sc3c(c2c(=O)n1NC(=O)CCC(=O)OC)CCCC3	i	9.3*	i	i	CHO-K1 ctr=6.2*;KCNQ1 sel pot=3.4*;KCNQ2 pot confirm=31.4*;Kir2-1 sel=-25.3;KCNQ2 W236L pot=i
CCOC(=O)CNS(=O)(=O)c1cc(-c2n[nH]c(=O)c3ccccc23)ccc1C	i	1.33	nt	nt
Cc1ccc(NC(=O)CCS(=O)(=O)c2ccccc2)cc1S(=O)(=O)N1CCOCC1	i	nt	nt	nt
COc1cccc(C(=O)Nc2nc(-c3ccccc3)c(-c3ccccc3)o2)c1	i	2.27	nt	nt
CCN(CC)C(=O)Oc1ccc2ccccc2c1Br	i	nt	nt	nt
CC(C)CCC(CCNCc1ccccn1)c1ccc(Cl)cc1 (configuration not stated)	i	0.09	35.5%*	i
COc1ccc(S(=O)(=O)N2CCc3ccccc32)cc1OC	i	0.13	51.5%*	i
Cc1ccc(CS(=O)(=O)c2ncc(Cl)c(C(=O)Nc3ccc(OC(F)F)cc3)n2)cc1	i	0.85	nt	nt
CCc1nnc(NC(=O)C2=CCN(S(=O)(=O)c3ccccc3)CC2)s1	i	nt	nt	nt
C/C=C/c1ccc(OCCOc2cc(C=O)ccc2OC)c(OC)c1	i	0.03	nt	nt
CCS(=O)(=O)N1CCC(NC(=O)C(Cc2cc(OC)ccc2OC)NC(C)=O)CC1 (configuration not stated)	i	0.68	i	i
COc1ccc(F)c(CN(C)CC2CCCN(CCc3ccc(F)cc3)C2)c1 (configuration not stated)	i	nt	31.0%*	i
O=C(CCC1CCCC1)NNC(=O)c1cccc(Cl)c1	i	6.09*	i	i	CHO-K1 ctr=106.5*;KCNQ1 sel pot=-18.2;KCNQ2 pot confirm=15.2*;Kir2-1 sel=-11.2;KCNQ2 W236L pot=i
SMILES	KCNQ2 inh	KCNQ2 pot	Kir21 confirm	HEK293 ctr	others
CC1=C(C(=O)OCc2ccccc2)C(c2ccccn2)c2c(n(C)c(=O)n(C)c2=O)N1 (configuration not stated)	i	0.06	nt	nt
Cc1snnc1C(=O)NC(=S)Nc1ccccc1	i	5.95*	i	239.0%*	CHO-K1 ctr=-22.4;KCNQ1 sel pot=-13.8;KCNQ2 pot confirm=34.5*;Kir2-1 sel=-16.7;KCNQ2 W236L pot=i
COc1ccc(NS(=O)(=O)/C=C/c2ccccc2)cc1	i	0.1	nt	nt
O=C(NC(=S)Nc1ccccc1)c1ccc(Br)o1	i	8.16*	i	162.0%*	CHO-K1 ctr=129.6*;KCNQ1 sel pot=-19.2;KCNQ2 pot confirm=34.8*;Kir2-1 sel=-24.2;KCNQ2 W236L pot=i
Cc1nc2sc(C(c3cccc(F)c3)N3CC(C)OC(C)C3)c(O)n2n1 (configuration not stated)	i	1.72	nt	nt
Cn1c2ccccc2c2cc(/C=N/NC(=O)c3cc(O)cc(O)c3)ccc21	i	nt	nt	nt
COc1ccccc1CNC(=O)COC(=O)c1cccc(S(=O)(=O)N2CCCCC2)c1	i	nt	nt	nt
CCCC(=O)Nc1c(-c2cccs2)c(=O)c2ccccc2n1CC	i	0.65	nt	nt
O=C1CN(C(=O)CCCc2c[nH]c3ccccc23)c2ccccc2N1	i	nt	50.5%*	i
COc1ccc(S(=O)(=O)N(C)CC(=O)Nc2ccccc2C(F)(F)F)cc1	i	nt	nt	nt
O=C(NCc1cccs1)C1CCC(CNS(=O)(=O)c2ccccc2)CC1 (configuration not stated)	i	0.03	nt	nt
CCOC(=O)C1(Cc2cccc(OC)c2)CCN(Cc2ccon2)CC1	i	0.09	nt	nt
CC(=O)N(CCP(=O)(c1ccccc1)c1ccccc1)Cc1ccco1	i	nt	nt	nt
CCOC(=O)C1=C(COC(=O)C2(C)CC2(Cl)Cl)NC(=O)NC1c1ccc(OC)cc1 (configuration not stated)	i	0.05	nt	nt
S=C(NC1CCCCC1)NN(c1ccccc1)c1ccccc1	i	nt	nt	nt
CSc1nnc(NC(=O)c2ccco2)s1	i	1.61	nt	nt
Cc1cc(OCC(=O)NCCc2c[nH]c3ccccc23)c2c(C)c(C)c(=O)oc2c1	i	0.48	nt	nt
CC(C)=CCc1cc(-c2oc3cc(O)cc(O)c3c(=O)c2O)ccc1O	i	2.36	nt	nt
CCn1c(SCc2cccc(F)c2)nnc1-c1ccncc1	i	0.79	nt	nt
CC(NCc1cc(Br)ccc1OCC(=O)NCc1ccccc1)c1ccccc1 (configuration not stated)	i	nt	43.0%*	i
O=C(CCN1CCOCC1)c1ccc(Cl)cc1	i	nt	nt	nt
CN1CCN(CCCN2c3ccccc3Sc3ccc(Cl)cc32)CC1	-9.13*	-9.13	13.5%*	i
C=C(C)COc1ccc(-c2nc(N)nc(C)c2-c2ccc(OC)cc2)c(O)c1	i	nt	nt	nt
C=CCn1c(SCC(C)=O)nc2scc(-c3ccc(C)o3)c2c1=O	i	nt	nt	nt
Cc1ccc(NC(=O)CNc2cccc(S(=O)(=O)N3CCCC3)c2)cc1F	i	5.51*	i	i	CHO-K1 ctr=-35.9;KCNQ1 sel pot=-11.3;KCNQ2 pot confirm=-0.3;Kir2-1 sel=-47.5
S=c1[nH]nc(-c2ccco2)n1/N=C/C(Cl)=C/c1ccccc1	i	7.22*	i	129.0%*	CHO-K1 ctr=-20.8;KCNQ1 sel pot=-16.2;KCNQ2 pot confirm=-3.2;Kir2-1 sel=-36.3;KCNQ2 W236L pot=i
Cc1cc2ccccc2c(=O)[nH]1	i	0.05	nt	nt
COc1ccc(C(=O)Nc2cccc3ccccc23)cc1	i	nt	nt	nt
